Inconclusive results are not listed. A call without a number means that no potency is given here. The source made the active and inactive calls. Calls follow the shape of the dose curve; as a rule, active = well fitted cell-killing curve with a large enough effect; inconclusive = small, poorly fitted or top-dose-only effect; inactive = flat fitted curve, though single readings scatter.
test: qHTS assay to identify small molecule inhibitors of chordoma cells - UCH-2 (AID 1259356); conditions: UCH-2 chordoma viability, CellTiter-Glo ATP luminescence, 48 h; series mostly up to 46.1 µM
Potency is read from the fitted curve at half-maximal effect.

Row | Compound | Potency
1 | CCOC(=O)[C@H](CCc1ccccc1)N[C@H]1CCc2ccccc2N(CC(=O)O)C1=O | inactive
2 | Cc1ncc([N+](=O)[O-])n1CCO | inactive
3 | CC(C)C1CCC(C(=O)N[C@H](Cc2ccccc2)C(=O)O)CC1 (stereo not given in full) | inactive
4 | Cn1nnc2c(C(N)=O)ncn2c1=O | inactive
5 | CN1CCCC(n2nc(Cc3ccc(Cl)cc3)c3ccccc3c2=O)CC1 (stereo not given) | inactive
6 | N[C@@H](C(=O)N[C@@H]1C(=O)N2C(C(=O)O)=C(Cl)CS[C@H]12)c1ccccc1 | inactive
7 | CO[C@@]12[C@H](COC(N)=O)C3=C(C(=O)C(C)=C(N)C3=O)N1C[C@@H]1N[C@@H]12 | inactive
8 | OC(Cn1cncn1)(Cn1cncn1)c1ccc(F)cc1F | inactive
9 | C[C@@H](NCCCc1cccc(C(F)(F)F)c1)c1cccc2ccccc12 | 25.9 µM (active)
10 | O=C(O)c1cccnc1 | inactive
11 | O=c1cc(O)c(Cl)c[nH]1 | inactive
12 | CCn1cc(C(=O)O)c(=O)c2cc(F)c(N3CCN(C)CC3)cc21 | inactive
13 | NC(=O)N1c2ccccc2CC(=O)c2ccccc21 | inactive
14 | CC(N)C12CC3CC(CC(C3)C1)C2 (stereo not given) | inactive
15 | CN(CCOc1ccc(CC2SC(=O)NC2=O)cc1)c1ccccn1 (stereo not given) | inactive
16 | Cc1cccc(Nc2ccncc2S(=O)(=O)NC(=O)NC(C)C)c1 | inactive
17 | C#CCN[C@@H]1CCc2ccccc21 | inactive
18 | CCOC(=O)c1ccc(C#Cc2ccc3c(c2)C(C)(C)CCS3)nc1 | inactive
19 | CC(C)(C)C(=O)OCOP(=O)(COCCn1cnc2c(N)ncnc21)OCOC(=O)C(C)(C)C | inactive
20 | C[C@@H]1CN(c2c(F)c(N)c3c(=O)c(C(=O)O)cn(C4CC4)c3c2F)C[C@H](C)N1 | inactive
